Article PMC7819943, “Rice protein-binding microarrays: a tool to detect cis-acting elements near promoter regions in rice”
Whole data set: some 39,000 sequences, median “fluorescence intensity (a.u.)” near 4,300, cut for the highest 2% near 39,000. The full list was thinned out, with the highest values kept by preference.

Each sequence was assayed against T1, OsSMF1 (Oryza sativa, UniProt Q6ZLB0 1-436) (assay: protein-binding microarray (RPBM); PBS, 2% BSA, 51.3 ng/ul salmon testes DNA, 50 uM zinc acetate, 200 nM TF, 25 C, 1 h; high values mean tight binding). Details: protein: recombinant; tags: N-terminal polyhistidine and DsRed monomer fusion (pET32a); chain copies: 2; label: CyDye5-dUTP incorporated in the synthesized complementary strand; 3' TTTTT single-stranded linker to array surface; dsDNA, one strand shown.
T1 sequence: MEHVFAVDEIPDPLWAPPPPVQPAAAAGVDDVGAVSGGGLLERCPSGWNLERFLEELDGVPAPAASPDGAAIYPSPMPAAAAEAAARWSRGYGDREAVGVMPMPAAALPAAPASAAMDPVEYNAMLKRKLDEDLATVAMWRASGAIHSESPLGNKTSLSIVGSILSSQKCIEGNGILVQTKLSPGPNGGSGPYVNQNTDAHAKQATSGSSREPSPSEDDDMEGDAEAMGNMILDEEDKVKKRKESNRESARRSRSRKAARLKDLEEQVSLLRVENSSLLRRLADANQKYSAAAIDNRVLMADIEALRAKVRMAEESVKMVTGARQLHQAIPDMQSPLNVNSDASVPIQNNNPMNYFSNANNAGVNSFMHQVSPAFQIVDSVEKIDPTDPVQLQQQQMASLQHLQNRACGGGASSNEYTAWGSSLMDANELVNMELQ
Procedure, shortened: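 Binding signal here means per-feature fluorescence intensity in arbitrary units. The values were read on an Axon 4000B scanner after a custom Agilent array, double-stranded by primer extension with Cy5-dUTP, was incubated with 200 nM protein at 25 °C for 1 h in PBS with 2% BSA, salmon testes DNA and 50 µM zinc acetate, then washed. The proteins were transcription factors with an N-terminal polyhistidine tag and DsRed, expressed in E. coli BL21-CodonPlus and purified on Ni–NTA.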
With “TGCAAATTTTCAAAATCGACTACCAGTAGATGTTTACTCCCGGAGTCACCTAGTGCAG” the binding signal was 14000 fluorescence intensity (a.u.). With “ATCTTAAGCTCCTCATTTCATCTATGATTGGCTTGCTTTACGGAGTCACCTAGTGCAG” the binding signal was 3180 fluorescence intensity (a.u.). In the case of “GATCCAACACGTGTCCCCTACCCACGACACGTGGCAACCCCGGAGTCACCTAGTGCAG”, the binding signal is reported as 36500 fluorescence intensity (a.u.). In the case of “CAGTTAACCACCTAACTGATCAAACTCATTCATGTCACTCCGGAGTCACCTAGTGCAG”, the binding signal is reported as 5110 fluorescence intensity (a.u.). In the case of “CGGAATGTCTCCGCGGAAGATGCCCAAGGAATCGCCTGGCCGGAGTCACCTAGTGCAG”, the binding signal is reported as 39500 fluorescence intensity (a.u.). In the case of “CAAAAGCCTCGCCGCGCACCACCACCCAGCTCTCTCCACTCGGAGTCACCTAGTGCAG”, the binding signal is reported as 3640 fluorescence intensity (a.u.). With “AAGAGATGGGGATTAAACCAATTGGGCCGAAAGATATGTCCGGAGTCACCTAGTGCAG” the binding signal was 41200 fluorescence intensity (a.u.). For “TGGCGCGACTGCTCGGGTCACCATAAATACGGGTAGGTGGCGGAGTCACCTAGTGCAG”, the binding signal was 3940 fluorescence intensity (a.u.). In the case of “TAGAGAGCGGTTTTGCTGACGTGGCGTATACGTGACGGTACGGAGTCACCTAGTGCAG”, the binding signal is reported as 33100 fluorescence intensity (a.u.). With “AAATCAGGAGCCTCTGCCATTGGTTTGTGAAGCTACATCGCGGAGTCACCTAGTGCAG” the binding signal was 65500 fluorescence intensity (a.u.). With “CTAAATCCTCGGGTCCACATGTCATACTCAGCCTCTTTACCGGAGTCACCTAGTGCAG” the binding signal was 5460 fluorescence intensity (a.u.). With “CTCTCGAAGCTGCCCTAGCCTCTCCGCTGCTCCGATCCACCGGAGTCACCTAGTGCAG” the binding signal was 24500 fluorescence intensity (a.u.). For “TCCTTCCATACTGTATAAATACTTTGAAATTCTAATATAGCGGAGTCACCTAGTGCAG”, the binding signal was 44200 fluorescence intensity (a.u.). For “GTTGACATATGGATCCTGGTGTTATCGACTCAATGTAGAGCGGAGTCACCTAGTGCAG”, the binding signal was 5150 fluorescence intensity (a.u.). “TGCAGCCGCCGACGCGGCGCGCCGACGCGATCTGAAACCCCGGAGTCACCTAGTGCAG” was tested, and the binding signal was 3940 fluorescence intensity (a.u.). For “AAGTCCGATTCGTGAGTCACAGATGTTGACTCGCCGAAAACGGAGTCACCTAGTGCAG”, the binding signal was 5350 fluorescence intensity (a.u.). In the case of “ATGGGCCATGGCCCATCCGTGCCACGTGTCGCATGCTCCTCGGAGTCACCTAGTGCAG”, the binding signal is reported as 27900 fluorescence intensity (a.u.). “GACCAAGATGACAAAGATTACTATTATACTGATGATAACCCGGAGTCACCTAGTGCAG” was tested, and the binding signal was 34100 fluorescence intensity (a.u.). With “AGAAAGCAACATGCTGTCCCGGTGGCACATCCGATTAGTACGGAGTCACCTAGTGCAG” the binding signal was 3680 fluorescence intensity (a.u.). With “CTCCTCTTCCCTTCCCTTCTCTCTTTTCTTTTCTCTCACACGGAGTCACCTAGTGCAG” the binding signal was 28600 fluorescence intensity (a.u.). “AGATGTGATACATTAGCATTCTAGCACGGCGGTGGCATTGCGGAGTCACCTAGTGCAG” was tested, and the binding signal was 3250 fluorescence intensity (a.u.). For “AATTCTAGGTCCAGCACTGTGCTTACCTGTATAGAAGCCTCGGAGTCACCTAGTGCAG”, the binding signal was 3200 fluorescence intensity (a.u.). For “CCGGGAAGGGAGAGGGAGAGAGGAGTCGGGGCGAGAAGTGCGGAGTCACCTAGTGCAG”, the binding signal was 3500 fluorescence intensity (a.u.). In the case of “AAAGTCAATATAGGAATACAATTTAGAAGTAACTTAAATTCGGAGTCACCTAGTGCAG”, the binding signal is reported as 25600 fluorescence intensity (a.u.). With “ATGCAGGCCACCTCACGCCACACGCTGTATCGCGCCCATACGGAGTCACCTAGTGCAG” the binding signal was 5790 fluorescence intensity (a.u.). With “GGCTTAAAAGATTCGTTTCATAATTTACACGCAAACTGTACGGAGTCACCTAGTGCAG” the binding signal was 3890 fluorescence intensity (a.u.). In the case of “GCTCCTCACCCGCCGTGAACCCAACCCACATCCGCTGACGCGGAGTCACCTAGTGCAG”, the binding signal is reported as 3300 fluorescence intensity (a.u.). In the case of “CACGAGCTGGTGGGCATCGAGGACTCCACACACGCGCATCCGGAGTCACCTAGTGCAG”, the binding signal is reported as 42800 fluorescence intensity (a.u.). With “CTATTGCAAATTGCAATGCTGTATATGCACTTCATTAGAACGGAGTCACCTAGTGCAG” the binding signal was 54100 fluorescence intensity (a.u.). In the case of “GTGGCCACTTGCATCAGCCGGCCATGAGTGGAGGGGTAAGCGGAGTCACCTAGTGCAG”, the binding signal is reported as 49700 fluorescence intensity (a.u.). “CCTCTGGCATCCATTATTGAGTTTATTAATCCTCCATCCTCGGAGTCACCTAGTGCAG” was tested, and the binding signal was 26300 fluorescence intensity (a.u.). With “CGGCGAAGTAGCAAGGGTTGAGTCTGCATCATCAACCAATCGGAGTCACCTAGTGCAG” the binding signal was 3370 fluorescence intensity (a.u.). For “ATCTTGATATCTGCAACATAAAATGTAACATCAGATTTAACGGAGTCACCTAGTGCAG”, the binding signal was 39500 fluorescence intensity (a.u.). “TGGTGCGCTCGTTAAGCCAGCTCGGTTTATGTTAGATCATCGGAGTCACCTAGTGCAG” was tested, and the binding signal was 3210 fluorescence intensity (a.u.). For “GACCCAAATGTCATAGAGACACGACGGTTCACATGTCATACGGAGTCACCTAGTGCAG”, the binding signal was 3900 fluorescence intensity (a.u.). With “TGGATATTTTCTACCCCTGGACCCAGCTGTCAGATCCAACCGGAGTCACCTAGTGCAG” the binding signal was 3250 fluorescence intensity (a.u.). With “TTTCTCTGAACGACCGGCCACGTTAAACTAAGGCCAAGTCCGGAGTCACCTAGTGCAG” the binding signal was 65500 fluorescence intensity (a.u.). For “ATGATGCTGGATTGCTGGATACTGCATCAACATCATTAAGCGGAGTCACCTAGTGCAG”, the binding signal was 44500 fluorescence intensity (a.u.). For “CGATCGATCGATTGTGAGCACCGAACTCCCTTAATTAGGACGGAGTCACCTAGTGCAG”, the binding signal was 3390 fluorescence intensity (a.u.). For “TTGGCTTCTTCAACTTACGTTACCCAATGCATTATATTTGCGGAGTCACCTAGTGCAG”, the binding signal was 4300 fluorescence intensity (a.u.). For “CCGTTGCCGCGCCGTGGACCGACAGCCACTGACGTCACCCCGGAGTCACCTAGTGCAG”, the binding signal was 18600 fluorescence intensity (a.u.). For “TTGGATGTTTGCCGTGGACAAGTGCTAACTGTCAAAACCCCGGAGTCACCTAGTGCAG”, the binding signal was 34900 fluorescence intensity (a.u.). In the case of “ACTTTCTTGAATTTAATGCGTGACTCTCCATTCGTCCACACGGAGTCACCTAGTGCAG”, the binding signal is reported as 3620 fluorescence intensity (a.u.).
